# Assay outcomes as filed in PubChem BioAssay.
# HT1080NT lethal: qHTS for induction of synthetic lethality in tumor cells producing 2HG: qHTS for the HT-1080-NT fibrosarcoma cell line | HT-1080-NT fibrosarcoma viability, CellTiter-Glo ATP luminescence, 48 h | Potency, µM (doses to about 46.1 µM), inactives show at the top dose activity, negative = less viability, most hits filed as cytotoxic | 1.6% of 360,000 active | AID 686970, 2013;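 further: NT is the 2HG producing partner of a matched IDH1 knockdown line; 0% = DMSO-treated cells and -100% = media-only wells without cells; nearly all actives have a fitted effect of over 55% in size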
#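 Viability of the 2HG-overproducing fibrosarcoma line after 48 hours of compound exposure at 37 degrees C was determined by luminescence with CellTiter-Glo, and concentration-effect curves were then fitted and categorized.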
# TDP1 cell CPT: qHTS for Inhibitors of human tyrosyl-DNA phosphodiesterase 1 (TDP1): qHTS in cells in presence of CPT; chicken DT40 Tdp1-/-;hTDP1 cells + 20 nM CPT, ATP luminescence, 48 h; Potency, µM (titrated, usually from 46.2 µM), for the others: at the highest dose activity change, negative = growth inhibition, usual class: inhibitors; 12% of 420,000 active; AID 686979, 2013; further: on the % scale 0 is the no-effect control and ±100 the full control effect; nearly all actives have a fitted effect of over 55% in size
#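 Chicken DT40 Tdp1-/- cells stably complemented with human TDP1 were seeded at 400 cells/well in medium containing 20 nM camptothecin, exposed to pin-transferred compounds, and grown at 37 °C for at least 48 hr. Viability was read as ATP luminescence.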
# HepG2 tox: qHTS for Inhibitors of TGF-b: Cytotox Counterscreen; HepG2 CAGA-GFP viability, ATP luminescence, 18 h; Potency, µM (highest dose often 46.1 µM), for inactives: top-dose activity change, negative = cytotoxicity, actives largely listed as cytotoxic; 0.76% of 410,000 active; AID 588856, 2011
#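 HepG2 CAGA-GFP cells (1000/well, DMEM with 1% FBS) received compound, then TGF-beta at 500 pg/mL final, and were incubated 18 hours at 37 degrees C. Viability was read by CellTiter-Glo luminescence. Media-only wells were set as complete cell-killing and DMSO as no toxicity.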
# HT1080 IDH1KD tx: qHTS for induction of synthetic lethality in tumor cells producing 2HG: qHTS for the HT-1080-IDH1KD cell line; Potency, µM (top dose mostly 46.1 µM), for the others: at the top dose activity, negative = toxicity, most hits filed as cytotoxic; HT-1080 IDH1 knockdown viability, ATP luminescence, 48 h; 2% of 360,000 active;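 further: 0% = DMSO wells and -100% = cell-free medium wells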
#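 Knockdown cells (IDH1KD HT-1080) received compounds 2 h after plating at 750 cells/well and were kept 48 h at 37 °C in 5% FBS RPMI. A CellTiter-Glo luminescence read gave % activity for curve fitting.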
# TGFb SMAD3 inh: qHTS for Inhibitors of TGF-b | Potency, µM (titrated, usually from 46.1 µM), for inactives: at the top dose activity, negative = inhibition, usual class: inhibitors | HepG2 CAGA-GFP TGF-b/SMAD3 reporter, GFP fluorescence, 18 h; TGF-beta stimulated, 500 pg/mL final | 1.2% of 410,000 active; further: on the % scale 0 is the no-effect control and ±100 the full control effect; nearly all actives have a fitted effect of over 65% in size
#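 Inhibition of TGF-beta-driven CAGA-GFP reporter expression in HEPG2 cells is measured by cellular GFP fluorescence after 18 h stimulation with 500 pg/mL recombinant TGF-beta in 1% FBS medium at 37 degrees C.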
# DT40 TDP1 no CPT: qHTS for Inhibitors of human tyrosyl-DNA phosphodiesterase 1 (TDP1): qHTS in cells in absence of CPT; DT40 Tdp1-/- hTDP1 cells, no CPT, ATP luminescence, 48 h; Potency, µM (top dose mostly 46.2 µM), for inactives: top-dose activity change, negative = growth inhibition, usual class: inhibitors; 15% of 420,000 active; AID 686978, 2013; further: on the % scale 0 is the no-effect control and ±100 the full control effect; nearly all actives have a fitted effect of over 55% in size
#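 Readout: luminescence from CellTiter-Glo after 30 min in the dark at RT. Cells: DT40 Tdp1-/- with stable hTDP1, 400/well. Exposure: compounds alone, ≥48 hr, 37 °C.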
# An asterisk follows results filed as active; ? = inconclusive; · = no result given; [ ] = another dose, or the depositor's remark. Rows were chosen to be rich in hits. Some 17% of all compounds tested hit in one or more screens of this group. The call rests on the fitted dose curve; in most records, active means well fitted curve in the direction sought with a large enough effect; inconclusive means small, poorly fitted or top-dose-only effect, or another doubt; inactive means no such curve, though single readings can be large; an effect the other way counts as inactive or inconclusive. Potency means the concentration at half of the fitted maximal effect.
SMILES,HT1080NT lethal,TDP1 cell CPT,HepG2 tox,HT1080 IDH1KD tx,TGFb SMAD3 inh,DT40 TDP1 no CPT
Cc1ccc(OCC(O)CNC2CCCC2)cc1C (stereo not drawn),-29%,?,0%,-1%,7%,?
COc1ccccc1C(=O)Nc1c(C(=O)N(CCN(C)C)Cc2ccco2)oc2ccccc12,-3%,9.2µM*,-103%,?,?,12µM*
COc1ccc(N(CC(=O)N2CCCC(C)C2)S(=O)(=O)c2c(C)nn(C)c2C)cc1 (stereo not drawn),6%,2%,-1%,0%,-3%,-9%
COCC(=O)N(C)[C@H]1C[C@H]2c3cc(N4CCN(C)CC4)ccc3CCN2C(=O)[C@H]1[C@H](C)O,5%,-5%,1%,5%,13%,2%
CN(C)c1ncc2nc(-c3ccccc3)c(=O)n(C[C@H]3CCCO3)c2n1,·,6%,·,·,·,5%
CCOc1cc(N2CCOCC2)c(OCC)cc1NC(=O)COC(=O)CCn1c(C)csc1=O,5%,8%,-17%,1%,-20%,-18%
CC(=O)c1ccccc1S(=O)(=O)N1CCN(c2nc(-c3cccs3)nc3ccccc23)CC1,1%,8.9µM*,·,0%,·,7.1µM*
COc1ccc2c(c1OC)C(=O)NC(C)=C(C(=O)OC(C)(C)C)C2O (stereo not drawn),10%,-3%,2%,-2%,-3%,-1%
CCOC(=O)C1CCN(C(=O)c2ccc(NC(=O)c3nsc4ccccc34)cc2)CC1,·,21µM*,-44%,·,0%,?
CN(C)C(=O)c1cccc(-c2ccc3nncn3c2)c1,30%,-2%,-13%,12%,7%,-4%
CNC(=O)c1ccc2nc(-c3ccco3)c(-c3ccco3)nc2c1,·,20µM*,-37%,·,-13%,?
Cc1cc(C)n(C(C[N+](=O)[O-])c2ccc(Cl)cc2)n1 (stereo not drawn),-3%,2.3µM*,0%,2%,?,2.3µM*
CC1=C(c2ccc(C)cc2)S(=O)(=O)N(Cc2ccc(C(=O)Nc3ccc(F)cc3C)cc2)C1=O,·,5.8µM*,2%,·,0%,5.2µM*
O=c1c(-c2ccco2)[n+]([O-])c2ccccc2n1OCc1ccccc1,7%,12µM*,-3%,5%,-2%,12µM*
COc1ccc(OC)c(NC(=O)C(C)n2nc(C)c3c(C)n(-c4ccccc4)nc3c2=O)c1 (stereo not drawn),·,?,-22%,·,-8%,?
COc1ccc2nc3n(c(=O)c2c1)-c1ccc(Cl)cc1C(=O)NC3Cc1ccc(O)cc1 (stereo not drawn),6%,-1%,-23%,1%,8%,-11%
O=C(COCc1cc(-c2ccc3c(c2)OCO3)on1)Nc1cccnc1,6.5µM*,?,8%,5.8µM*,-3%,?
CN1CCN(S(=O)(=O)c2ccc(NC(=S)NC(=O)C(C)(C)C)cc2)CC1,9%,-9%,-27%,22%,0%,?
Cn1c(NCc2ccco2)nc2c1c(=O)n(Cc1ccc(Cl)cc1)c(=O)n2C,-23%,?,-14%,-18%,14%,18µM*
CN(C)S(=O)(=O)c1ccc(NC(=O)c2cc(-c3cccs3)nc3ccccc23)cc1,-10%,?,-12%,0%,?,15µM*
COc1ccccc1C(=O)Nc1ccc(CN2CCCCC2)cc1,0%,20%,-21%,-1%,0%,-8%
